# Measurements taken from PubChem BioAssay AID492999 (Johns Hopkins Ion Channel Center, 2010).
# Among all 1,700 compounds or so, about 1,100 (65%) were called active.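 The calls were made as follows: active = duplicate-averaged calcium response above the buffer-only control mean plus 5 SD of those controls; inactive = the rest.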 The set was probably picked from earlier hits. The list is a sample of the results.
# Assay: increase of M3R-evoked calcium signal – cell-based, validation screen, HEK293 M3R/RGS4, calcium flux, RGS4 inhibitor project (AID 492999);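 as to calcium response: integrated fluorescence ratio F max minus min over baseline F0; higher response in RGS4-induced cells means RGS4 inhibition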
# Settings: HEK293 M3R/RGS4, carbachol calcium Fluo-4 fluorescence, at 10 µM, carbachol added at its EC20; active compounds read high, 0 = buffer wells, 100 = carbachol control
row,SMILES,calcium response
1,Cc1nc(Nc2ccc(S(=O)(=O)N3CCCC3)cc2)c2nnn(Cc3ccccc3)c2n1,inactive
2,Cc1nc(-c2ccccc2)sc1C(=O)/C=C/c1ccccc1,10% (active)
3,CCCCOC(=O)CNc1nnc(SCC(=O)OCC)[nH]c1=O,63.5% (active)
4,CCc1nnc(NS(=O)(=O)c2ccc(N=Cc3c(C)[nH]n(-c4ccc(C)cc4)c3=O)cc2)s1,inactive
5,CCC(c1nnnn1Cc1ccco1)N(Cc1cc2cc(OC)ccc2[nH]c1=O)C1CCCCC1 (configuration not stated),inactive
6,O=C1NC(c2ccc(-c3ccccc3[N+](=O)[O-])o2)C(C(=O)c2ccc(Cl)cc2)C(O)(C(F)(F)F)N1 (configuration not stated),18.5% (active)
7,COc1ccc(NCc2nnc(SCc3ccccc3)n2-c2ccc(OC)cc2)cc1,inactive
8,Cc1ccc(S/C(=N\S(=O)(=O)c2ccc(Cl)cc2)c2ccccc2)cc1,inactive
9,COc1ccc(C(C[N+](=O)[O-])n2nc(C)cc2C)cc1 (configuration not stated),10% (active)
10,CCc1ccc(C2C(C#N)=C(N)N(N3CCOCC3)C3=C2C(=O)CC(C)(C)C3)s1 (configuration not stated),inactive
11,O=C1Nc2ccc(Br)cc2/C1=N/N=C/C1=C(N2CCOCC2)C(=C\c2ccccc2)/CC1,18.5% (active)
12,Oc1ccc(/C=N/Nc2ccc(C(F)(F)F)cn2)cc1O,16.5% (active)
13,O=C1c2ccccc2NC(c2ccc(-c3cccc(Cl)c3)o2)N1O (configuration not stated),24.5% (active)
14,C=CCOc1ccc(/C=C2/C(=O)ON=C2C)cc1OCC,14.5% (active)
15,COc1ccccc1C1C(C#N)=C(N)Oc2c1c(-c1ccccc1)nn2-c1ccccc1 (configuration not stated),34.5% (active)
16,Cc1c(NC(=O)c2coc(=O)c(Br)c2)c(=O)n(-c2ccccc2)n1C,24.5% (active)
17,C1=C(N2CCOCC2)/C(=C/c2nc3ccccc3[nH]2)CC1,49% (active)
18,CNCC(O)c1ccc(O)c(O)c1 (configuration not stated),21.5% (active)
19,CCCCC1S/C(=N/N=C/c2cccs2)NC1=O (configuration not stated),18% (active)
20,CC(C)c1nc(SCC(=O)Nc2cccc(C(=O)O)c2)c2c3c(sc2n1)CCCC3,27.5% (active)
21,O=C(Nc1ccccc1)OCc1cc(-c2ccc(Cl)cc2)on1,inactive
22,O=C(/C=C/c1ccc(Cl)c([N+](=O)[O-])c1)c1cccnc1,9% (active)
23,CC(=O)Nc1ccc(S(=O)(=O)Nc2nc(-c3ccc(C(C)(C)C)cc3)cs2)cc1,19.5% (active)
24,C#CCOc1ccc(/C=C2/C(=O)ON=C2C)cc1OCC,16% (active)
25,COc1ccc(S(=O)(=O)Nc2ccc(O)c(Sc3nc4ccccc4s3)c2)cc1,23% (active)
26,O=C(/C=C/Sc1ncn[nH]1)c1ccc(Cl)cc1,45.5% (active)

row,SMILES,calcium response
1,CCOc1ccc(/C=N/NC(=O)CSc2ccccn2)cc1O,inactive
2,CCOC(=O)[C@@H]1[C@H]2COc3ccc(Br)cc3[C@H]2N2C(=O)N(c3ccc(Cl)cc3)C(=O)[C@@]12C,inactive
3,COc1cc(Br)cc(/C=N/c2ncn[nH]2)c1O,8% (active)
4,COc1ccc(-c2csc(Nc3ccc(O)cc3)n2)cc1,10% (active)
5,Cn1c(-c2ccco2)nc2cc3ccccc3cc21,inactive
6,Cc1ccc(Sc2cc(N3CCOCC3)nc(-c3ccccc3)n2)cc1,28% (active)
7,Cc1ccc(Nc2nc(N)nc(CN3CCN(Cc4ccccc4)CC3)n2)cc1Cl,inactive
8,CS(=O)(=O)N(CC(O)Cn1c2ccccc2c2ccccc21)c1cccc2ccccc12 (configuration not stated),14.5% (active)
9,Nc1cccc(-c2cc(-c3ccccc3)nc(-c3cccc(N)c3)n2)c1,13.5% (active)
10,CCOC(=O)C1=NN(c2ccc(Cl)cc2)/C(=C/C2=NCCc3cc(OC)c(OC)cc32)S1,10.5% (active)
11,COc1cc2c(cc1O)C(SC)=NC(C)(C)C2,26.5% (active)
12,COc1cc(/C=C2/C(=O)NN(c3cccc(Cl)c3)C2=O)cc(Br)c1O,30.5% (active)
13,COc1ccc(OC)c(S(=O)(=O)N2CCCC(C(=O)N3CCC(C(N)=O)CC3)C2)c1 (configuration not stated),inactive
14,c1ccc(C[C@H]2CNCCN2CCC23CC4CC(CC(C4)C2)C3)cc1,26.5% (active)
15,O=C(Nc1ccc(Cl)cc1)OCc1cc(-c2ccccc2)on1,inactive
16,COC(=O)C1CCN(C(=O)c2cc(=O)[nH]c3ccccc23)CC1,inactive
17,CCc1ccc2oc(-c3ccc(N)cc3)nc2c1,17% (active)
18,Cc1nn(C(C)C(=O)N2CCOCC2)c(=O)c2nn(-c3ccccc3)c(C)c12 (configuration not stated),inactive
19,CCOc1ccc(NC(=O)C/C(C)=N/NC(=O)Cc2cccs2)cc1,inactive
20,O=C(NCCCc1ccccc1)C1CCC(CNc2c(N3CCCCC3)c(=O)c2=O)CC1 (configuration not stated),inactive
21,C=C(C)C(=O)O[C@H]1C/C(C)=C\C(=O)/C=C(\C)[C@H](O)[C@@H]2OC(=O)C(=C)[C@@H]21,26.5% (active)
22,C#CCOc1ccc(/C=C2/C(=O)NN(c3ccccc3)C2=O)cc1OC,9% (active)
23,O=C(CCN1CCc2ccccc2C(O)(c2ccccc2)C1)c1ccc2c(c1)OCCO2 (configuration not stated),100% (active)
24,CNc1nc(Nc2ccc(C)c(Cl)c2)nc(N)c1[N+](=O)[O-],6% (active)
25,COc1cc(/C=C2/SC(=S)N(Cc3ccccc3)C2=O)cc(OC)c1O,inactive
26,O=C(O)c1ccc2c(=O)n3c(nc2c1)/C(=C/c1ccc(Cl)c([N+](=O)[O-])c1)CC3,inactive
